The structures appear in SMILES notation. The campaign covered roughly 13,000 compounds. About 3,200 (25%) showed an effect of 50% or more. The list shows a part of the results.

This note sets out measurements from PMC4552634, “A New Set of Chemical Starting Points with Plasmodium falciparum Transmission-Blocking Potential for Antimalarial Drug Discovery” (PLoS ONE, 2015).

The test system of the assay is P. falciparum stage V gametocytes. Details: BacTiter-Glo ATP luminescence viability of purified stage V gametocytes in 384-well plates, per cent inhibition versus DMSO. To be noted: 48 h, 5 µM; inhibitor.
The term % Inhibition denotes the drop in the measured response relative to a control, in per cent. Turning to `CC[C@H]1CN2CC[C@H]1C[C@H]2[C@H](O)c1cc(/C=C/c2ccccc2)nc2ccc(OC)cc12` [TCMDC-141329], the “% Inhibition” value is 62.86%. On to `Cn1c(-c2ccccc2)cc2c3c(=O)cc(C(F)(F)F)[nH]c3ccc21` [TCMDC-123876], for which the “% Inhibition” value was determined as 31.04%. The same measure for `CCCc1ccc(NC(=O)c2ccc(CN3CCCN(CC4CCCCC4)CC3)cc2)cc1` [TCMDC-136420]: -21.41%. Under `CC(C)(C)c1ccccc1OC(=O)c1ccccc1` [TCMDC-123936] stands -15.9%; under `O=C(NC1CCC(N2CCCC(OCc3ccccc3)C2)CC1)c1cc2ccccc2[nH]1` (stereo not shown) [TCMDC-132892], 14.17%. The same measure for `CCCn1c(Sc2ccc(C#N)c([N+](=O)[O-])c2)nnc1-c1ccc(N(C)C)cc1` [TCMDC-135610]: 57.06%; for `CCCn1c(=N)c(C(=O)NCCc2ccccc2)cc2c(=O)n3cccc(C)c3nc21` [TCMDC-125084]: 4.719%. Regarding `COc1ccc(C2CC(=O)C3=C(C2)NC(C)=C(C(=O)OC2CCCC2)C3c2cccc(O)c2)cc1` (stereo not drawn) [TCMDC-125631], the “% Inhibition” value is listed as 10.18%.

With `N=C(N)c1ccc(NC(=O)Cc2nc3ccc(C(=N)N)cc3[nH]2)cc1` [TCMDC-131867], the “% Inhibition” value came out at 10.64%. As for `NC1=NC(c2ccccc2)(c2ccccc2)C(=O)N1CC=Cc1ccccc1` [TCMDC-136505], the “% Inhibition” value is -58.42%. In the case of `CC(C)(CNC(=O)C1CCN(CC2CCCCC2)CC1)c1nc(-c2ccc(Cl)c(O)c2)c(-c2ccncc2)[nH]1` [TCMDC-141147], the “% Inhibition” value is -93.22%. Turning to `COc1ccc(CCNC(=O)c2cnc3c(c2)nc(-c2cnc(-c4ccccc4)[nH]2)n3CCc2cnc[nH]2)cc1` [TCMDC-139689], the “% Inhibition” value is given as -21.36%. On to `CCNC(=O)N1CCN(c2nc(-c3ccccc3)nc(COC)c2Cc2ccc(C)cc2)CC1` [TCMDC-124783], for which the “% Inhibition” value is given as 37.5%. As for `O=C(NC1CCN(c2ccnc3cc(Cl)ccc23)C1)c1ccc(F)cc1` (stereo not shown) [TCMDC-133653], the “% Inhibition” value is reported as -3.627%. Under `CN1CCN(Cc2ccc(-c3cc4c(Nc5ccc(OCc6cccc(F)c6)c(Cl)c5)ncnc4s3)[nH]2)CC1` [TCMDC-135458] stands -90.63%; under `CCn1c(/C=C/c2cc(Br)ccc2O)nc2ccccc2c1=O` [TCMDC-124092], 7.095%; under `CCOC(=O)c1c(C)n(-c2ccccc2)c2ccc(OC(=O)c3ccc(S(=O)(=O)N(CC)CC)cc3)cc12` [TCMDC-125723], 7.356%. With `O=C(CCCCCNC(=O)c1ccc(O)c(-c2ccc(Cl)c(Cl)c2)c1)NC1CCCc2ccccc21` (stereo not shown) [TCMDC-140866], the “% Inhibition” value came to 4.143%. `NC(Cc1ccc(Cl)cc1)=NCCN1CCCCCC1` [TCMDC-137727]: the “% Inhibition” value is on record as 39.5%. The same measure for `CCCC(=O)NC(c1cccs1)c1cc(Cl)c2cccnc2c1O` (stereo not shown) [TCMDC-123634]: 68.96%; for `CC(C)c1ccc(CN2CCC(NC(=O)c3ccc(-c4ccccc4F)s3)CC2)cc1` [TCMDC-134345]: -26.31%. The same measure for `COc1cc(NC(=O)c2sc(-c3ccc(Cl)cc3)cc2NC(=O)CN2CCCC2)ccc1OCCN1CCCC1` [TCMDC-135381]: -9.57%; for `O=C(Nc1ccc(C(F)(F)F)cc1)c1ccc(S(=O)(=O)NC2CCN(CC3CCCCC3)CC2)cc1` [TCMDC-133676]: -72.67%. `CC1(C)CCC(C)(C)c2c1ccc(C1CCN(CCCCNC(=O)c3ccc(-c4ccc(Cl)cc4)cc3)CC1)c2O` [TCMDC-135483]: the “% Inhibition” value was found to be 86.31%. The same measure for `Cc1cc(N2CCCC2)nc(Nc2ccc(NC(=O)C3CCCC3)cc2)n1` [TCMDC-124964]: -12.42%; for `CCCOc1ccc(C(=O)Nc2nonc2-c2ccc(OC)c(OC)c2)cc1` [TCMDC-125471]: 84.04%; for `O=C(O)C(F)(F)F.c1cc(CNCC2CCCO2)cc(-c2ccc(-c3nc4ccccc4[nH]3)s2)c1` (stereo not shown) [TCMDC-133107]: -4.99%. The same measure for `COc1ccccc1C1CCN(C2CCC(NC(=O)c3ccc4nc(-c5ccc(C)cc5)[nH]c4c3)CC2)CC1` (stereo not shown) [TCMDC-133556]: 115.6%. Under `CCCCCC(=O)NCC(NCCCNc1cc(=O)c2ccccc2[nH]1)c1cc(Br)cc(Br)c1` (stereo not drawn) [TCMDC-140316] stands 24.17%.

On to `O=C(c1cccc(-c2ccc(-c3nc4cc(F)ccc4[nH]3)s2)c1)N1CCCCC1CN1CCC(O)C1` (stereo not drawn) [TCMDC-132343], for which the “% Inhibition” value was -28.04%. Under `Cc1c(CCNC(=O)CCCN2CC(C)CC(C)C2)c2ccccc2n1C` (stereo not shown) [TCMDC-131457] stands 10.13%; under `O=C(Nc1cccc(-c2cccc(-c3nc4ccccc4[nH]3)c2)c1)c1ccncc1` [TCMDC-136955], 6.238%; under `CN1CCC(NCc2ccc(-c3ccc(S(=O)(=O)NCc4ccccc4)s3)cc2)CC1` [TCMDC-132231], 68.61%. The same measure for `CC(C)CCN1CCC(Oc2ccc(NC(=O)c3cccs3)cc2Cl)CC1` [TCMDC-133974]: 92.16%. Consider `Cc1ccc(-n2c(=O)c3cccnc3n2CC(=O)Nc2cccc(C)c2C)cc1` [TCMDC-125161], for which the “% Inhibition” value stood at 23.17%. Under `CCCN(CCC)c1nn2c(=O)c(C(=O)N3CCN(Cc4ccccc4)CC3)cnc2s1` [TCMDC-125272] stands -5.242%; under `c1ccc(CN2CCC(NCc3ccccc3-c3ccc(CNC4CCCC4)cc3)CC2)cc1` [TCMDC-140473], 106.4%; under `COc1cc(CCNC(=O)Cc2ccc3ccccc3c2)ccc1OCc1ccccc1` [TCMDC-137227], 57.44%. Under `CCn1c(Sc2ccc(C#N)c([N+](=O)[O-])c2)nnc1-c1cccc(Cl)c1` [TCMDC-135592] stands 10.47%; under `Clc1ccc2c(Cl)c(CNCCCNc3nc4ccccc4[nH]3)[nH]c2c1` [TCMDC-139967], -22.32%; under `Cn1cncc1C(=O)Nc1cccc(-c2ccc(-c3nc4ccc(C(F)(F)F)cc4[nH]3)cc2)c1` [TCMDC-137064], -23.15%. Under `O=C(NCCCNc1nc2ccccc2[nH]1)c1cccc(OC(F)(F)F)c1` [TCMDC-140754] stands -24.04%; under `N#Cc1ccc(-c2ccc(C(=O)NCCCCN3CCC(c4cc(Br)c5c(c4OCC(N)=O)CCCC5)CC3)cc2)cc1` [TCMDC-135263], -29.4%; under `CC[C@H](NC(=O)c1c(CC2CCN(CC(C)=O)CC2)c(-c2ccccc2)nc2ccccc12)c1ccccc1` [TCMDC-141946], 44.22%.

For `CC(C)CNC(=O)c1cncc(-c2ccc(CN(C)C3CCN(C)CC3)cc2)c1` [TCMDC-134235], the “% Inhibition” value is 31.51%.

Regarding `Cc1ccc(C(=O)Nc2ccc(C)c(OC3CCN(Cc4ccco4)C3)c2)cc1` (stereo not shown) [TCMDC-133986], the “% Inhibition” value is reported as 48.65%.

As for `FC(F)(F)c1ccc2[nH]c(-c3ccc(-c4cccc(CNCc5cnn(-c6ccccc6)n5)c4)s3)nc2c1.O=C(O)C(F)(F)F` [TCMDC-132968], the “% Inhibition” value is reported as -47.17%. For the molecule `COCn1ncc2cc(-c3cccc(NC(=O)c4csc(NC(C)=O)n4)c3)ccc21` [TCMDC-133146], the “% Inhibition” value was 24.99%. For `NC1CCCN(Cc2cccc(-c3ccc(-c4nc5ccccc5[nH]4)s3)c2)C1.O=C(O)C(F)(F)F` (stereo not drawn) [TCMDC-133870], the “% Inhibition” value was 15.45%.
